Assay results as given in PubChem BioAssay AID743398 (Broad Institute, 2014).
Hit rate of the full screen: of about 300,000 compounds, about 3,600 (1.2%) were called active. This excerpt belongs to a sample that is enriched for actives. A number with no mark means an inactive call. Cut-off read from the data, not from the text of the source: active = activation above about 30% (passing the limit was not always enough); inconclusive = no clear call, values can overlap the other calls.

assay: activation of beta-catenin signaling reporter – cell-based, plate reader, single point, primary screen (AID 743398); conditions: Wnt/beta-catenin reporter cell assay, activator, at 9.35 µM, hits give high values;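 note: 0% = neutral control wells and 100% = positive control wells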

Structure (SMILES) | activation
Cc1nonc1NC(=O)c1oc2ccccc2c1C | 8.7%
COC(=O)c1ccc(NC(=O)c2ccco2)cc1 | 58% (active)
CN(C)c1ccc(CNC23CN4CN(CN(C4)C2)C3)cc1 | 35.9% (active)
CC1CC(C)CN(CC(=O)Nc2ccc(S(N)(=O)=O)cc2)C1 (centres undefined) | -0.27%
CCOC(=O)[C@]12CCCC=C1N(CCC1=CCCCC1)C(=O)[C@H](CC(=O)NCCCOC)C2 | -3.04%
Cc1cccc(N2C(=O)c3ccc(C(=O)Nc4cccc(C(=O)O)c4)cc3C2=O)c1 | 3.97%
Cc1cccc(C)c1Cn1c(C)c(C(=O)NCc2cccc(Cl)c2)sc1=O | -7.17%
NC(=O)c1ccccc1N(Cc1ccccc1)S(=O)(=O)c1ccccc1 | 30% (active)
Cc1ccc(NC(=O)c2c(NC(=O)CCC(=O)O)sc3c2CCCCC3)cc1 | 29.5%
COc1ccc(C(=O)N2CCCCC2c2cc(C(=O)Nc3ccccc3)no2)cc1 (centres undefined) | -2.86%
Cc1nc(NC(=O)C23CCC(C)(C(=O)O2)C3(C)C)sc1C (centres undefined) | -2.53%
CC(C)C1CCN(C(=O)C2CCC(=O)N(C3CCCCCC3)C2)CC1 (centres undefined) | 0.269%
O=C(Nc1ccc(O)cc1)c1ccc(NC(=O)c2ccco2)cc1 | 9.09%
Cc1ccnc(NC(=O)CCNS(=O)(=O)c2ccc(C)c(C)c2)c1 | 35.8% (active)
COCc1cc(=O)n2[nH]c(C)c(-c3ccccc3)c2n1 | 47.6% (active)
COC(=O)c1c(-c2ccc(OC)cc2)c2c(c3c4ccccc4n(S(=O)(=O)c4ccc(C)cc4)c13)C(=O)N(C)C2 | -6.59%
O=C(CSc1cccc[n+]1[O-])c1ccc(-c2ccccc2)cc1 | 10.1%
CCc1cccc(CC)c1N1C(=O)CC(Sc2ccccc2N)C1=O (centres undefined) | 2.41%
COc1cc2ccc(C(C)=O)c(O)c2cc1OC | 10.2%
O=C(CSc1nc2ccccc2[nH]1)c1cccs1 | 58.5% (active)
COc1cccc(-c2cc(NC(C)=O)c3ncc(-c4cccc(C(C)=O)c4)n3c2)c1 | -1.27%
Cc1c(NC(=O)Nc2ccccc2)cccc1[N+](=O)[O-] | 1.75%
CCc1nc2c(OCc3ccccc3)cccn2c1N(C)C(=O)c1ccco1 | -1.39%

Structure (SMILES) | activation
COc1ccccc1-c1ccc([C@@H]2C[C@H]3[C@H](CON3C)CN2S(=O)(=O)c2cc(Cl)cc(Cl)c2)cc1 | -3.43%
CCc1nc2ccc(C(=O)NC3CCN(Cc4ccccc4)CC3)cn2c1N(CC)CCOC | -0.563%
COc1ccccc1NC(=O)/C=C/C(=O)O | 0.198%
CCOC(=O)/C=C/c1ccccc1O | -1.18%
COc1cc(/C=N/N2CCN(c3ccccc3)CC2)ccc1OC(C)=O | 3.52%
COC(=O)c1sc(-c2ccc(C(C)(C)C)cc2)cc1NC(=O)/C=C/C(=O)O | 34.5% (active)
C=CC[C@]12C[C@@]3(O[C@H](c4ccc(C(F)(F)F)cc4)N=C3C[C@H](c3ccc(OC)cc3)[C@H]1C)N(C1CCN(Cc3ccccc3)CC1)C2=O | -5.8%
COC(=O)c1ccc(SCc2ccccc2)nc1 | 51.6% (active)
COc1ccc(CC(=O)Nc2nc(-c3ccc(F)c(F)c3)cs2)cc1OC | -5.88%
CSCCC(C(=O)NC(C)(C)C)n1c(-c2ccccc2)nc2ccccc21 (centres undefined) | 2.95%
Nc1nc2c(ncn2[C@@H]2O[C@H](C(=O)N[C@@H](Cc3ccccc3)C(=O)NCc3ccccc3)[C@@H](O)[C@H]2O)c(=O)[nH]1 | 1.27%
CCCNC(=O)C1(C)CCN(Cc2csc(-c3ccc(Cl)cc3)n2)C1 (centres undefined) | -1.95%
CC(C)Oc1ccc(CN2CCC2(C)C(=O)NCc2ccc(C(F)(F)F)cc2)cc1 (centres undefined) | -2.84%
COC(=O)c1ccc2nc(-c3ccc(OC)c(OC)c3)c(Cc3ccccc3)n2c1 | -2.38%
CCOC(=O)N1CCC(Nc2c(NCCN3CCN(c4cccc(Cl)c4)CC3)c(=O)c2=O)CC1 | -0.679%
O=C(NCCOc1ccccc1)c1ccccc1F | 2.79%
O=C(C(=O)N1CCC(c2ccccc2)CC1)c1ccccc1 | -2.25%
CN=c1scc(-c2cc(OC)ccc2OC)n1/N=C/c1c(C)[nH]c2ccccc12 | 68.5% (active)
Cc1cccc(-c2cnc(C(O)c3ccc4ccccc4c3)[nH]2)c1 (centres undefined) | -0.607%
Cc1ccc2nc(N3CCN(C(=O)c4ccco4)CC3)sc2c1 | 40% (active)
Cc1ccc(NC(=O)c2csc3c2CCCC3)cc1 | 33.5% (active)
CCCCCCNC(=O)O[C@H]1CN(C(=O)OC(C)C)N(C(=O)OC(C)C)[C@@H]2CN(S(=O)(=O)c3ccc(C)cc3)C[C@]12O | -6.88%
Cc1cc(NC(=O)CSc2nc3c(cc2C#N)CCCCC3)no1 | 35.1% (active)

Structure (SMILES) | activation
NC(c1ccccc1)c1csc(NC(=O)Nc2cccc(C(F)(F)F)c2)n1 (centres undefined) | -0.452%
Cc1cc(C)cc(NC(=O)N(C)Cc2ccccc2)c1 | 46% (active)
CC1(C(=O)Nc2cccc3cccnc23)CCN1C(=O)CCC1CCCC1 (centres undefined) | -4.88%
C#CCN(C[C@@H]1[C@@H](OC(=O)NC2CC2)[C@@H](OC(=O)NC2CC2)Cn2c(=O)ccc(=O)n21)S(=O)(=O)c1ccc(C)cc1 | -2.83%
CCCn1c(N)c(C(=O)CSc2nnc(Cc3cccs3)n2C2CC2)c(=O)[nH]c1=O | 0.611%
CCCCc1c(-c2ccc(Cl)cc2)ncn1CCc1ccccc1OC | -10.4%
O=C(Nc1ccc2c(c1)OCCO2)C1CCCN(c2ncccn2)C1 (centres undefined) | 45.5% (active)
O=C(N[C@H](Cc1ccccc1)C(=O)N1CCCN(Cc2cccs2)CC1)[C@H]1O[C@@H](n2ccc(=O)[nH]c2=O)[C@H](O)[C@@H]1O | 2.26%
COc1ccc(-c2cc3ncccc3cn2)cc1 | 50.1% (active)
Cc1cccnc1CC(C)NC(=O)c1cc(COc2cncc(Cl)c2)on1 (centres undefined) | 7.75%
O=C(/C=C/c1ccc(F)cc1)NCCNC(=O)/C=C/c1ccc(F)cc1 | -1.4%
O=c1cc(Cn2nnc(-c3ccc(Cl)cc3)n2)nc2sccn12 | 3.21%
Cn1c(-c2ccc(C(F)(F)F)cc2)cc2onc(-c3ccccc3)c2c1=O | 23.3%
CC1C(C)N(C(=O)CCl)c2ccccc2N1C(=O)CCl (centres undefined) | -5.8%
CC(=O)Nc1cccc(-c2csc(Nc3cccc(C)n3)n2)c1 | 26.8%
Cc1cccc(C)c1NC(=O)CSc1ccc([N+](=O)[O-])cn1 | -1.27%
CC[C@H](NC(=O)[C@H](Cc1ccccc1)NC(=O)[C@H]1O[C@@H](n2cnc3c(=O)[nH]c(N)nc32)[C@H](O)[C@@H]1O)c1ccccc1 | -0.864%
COc1cccc(-c2cnc3c(NC(C)=O)cc(-c4cc(F)ccc4OC)cn23)c1 | -0.939%
CCOC(=O)C1CCCN(C(=O)c2cc(-c3cccs3)oc2C)CC1 (centres undefined) | -1.53%
O=C(NCCCNC(=O)c1ccccc1Cl)c1cnccn1 | -1.92%
Cc1ccc(OCC(=O)Nc2nnc(-c3ccco3)s2)cc1 | -0.584%
CCNc1nc(NCC)nc(N/N=C/c2ccc(O)c(OC)c2)n1 | -3.98%
CCOc1ccc(C2C(C#N)=C(N)N(N(C)C)C3=C2C(=O)CCC3)cc1 (centres undefined) | 6.29%

Structure (SMILES) | activation
CO/N=C/CC(=O)c1ccc(OC)cc1 | 61.5% (active)
COc1ccc(OC)c(C(O)c2nc3ccccc3n2C)c1 (centres undefined) | -0.171%
O=C(CSc1nc2cccc(F)c2c(=O)n1-c1ccccc1)Nc1ccc2c(c1)CCC2 | -0.606%
CC(C)(C)C1CCC(=O)N2CCC[C@]2(c2ccccc2)C1 (some centres undefined) | -2.76%
C=CCn1nc(C(=O)OCC)cc1-c1sc(NC(=O)c2ccccc2)nc1C | -1.67%
COc1ccc(NC(=O)C(c2ccncc2)n2c(=O)c(-c3cc4ccccc4[nH]3)nc3ccccc32)cc1 (centres undefined) | 16.9%
Cn1c(-c2ccc(C(=O)c3ccccc3)s2)nc2ccccc21 | 44.9% (active)
COc1ccc(OC)c(-c2csc(-c3cccs3)n2)c1 | 3.92%
COc1cccc(NC(=O)CN(C)C(=O)CSC(=S)N2CCCC2)c1 | 0.702%
O=C(N/N=C/c1ccco1)c1csc2c1CCCC2 | 14.7%
O=[N+]([O-])c1cc(C(F)(F)F)ccc1NN=C1CCCC1 | 6.33%
Cc1ccc(NC(=O)N2c3ccccc3SC2c2ccco2)c(C)c1 (centres undefined) | 4.58%
C[C@@H]1Cn2cnc(C(=O)Nc3ccc(CNC(=O)OC(C)(C)C)cc3)c2C(=O)N1 | -0.752%
CC(C)(C)S(=O)N1Cc2cc(C(=O)NCCCN3CCOCC3)nc(-c3cccc(-c4cc5ccccc5o4)c3)c2[C@H]1CCO (some centres undefined) | -3.72%
CCn1nc(C(=O)OCC(=O)N2c3ccccc3CC2C)c2ccccc2c1=O (centres undefined) | -0.818%
COc1ccccc1C1/C(=C(/O)c2ccc(OC(C)C)cc2)C(=O)C(=O)N1c1cc(C)on1 (centres undefined) | -12%
Cc1nc2c(OCc3ccc(Cl)cc3Cl)cccn2c1N(C)CC1CC1 | -3.96%
CCc1nc2ccc(C(=O)Nc3ccc(OC)c(OC)c3)cn2c1N(C)C(=O)c1cccc(OC)c1 | -0.76%
O=C(O)c1cc([N+](=O)[O-])c(Nc2cccc3ccccc23)c([N+](=O)[O-])c1 | 0.153%
O=C(Nc1ccc(Cl)cn1)c1ccccc1-c1ccccc1 | -0.296%
